A selection: hits, their analogues and other compounds. The true share with any hit is near 11%.
USP28 inh: blocks human USP28 ubiquitin-rhodamine cleavage. Q96RU2. purified USP28, Ub-rhodamine cleavage fluorescence, 30 min. inhibition, % at 25 µM. 47,000 compounds, 3% hits. AID 1645857
USP30 block: blocks human USP30 ubiquitin-rhodamine cleavage. Q70CQ3. purified USP30, Ub-rhodamine cleavage fluorescence. inhibition, % at 25 µM. AID 1645860. 47,000 compounds, 5.3% hits
USP17 block: human USP17-like deubiquitinase inhibition; inhibition, % at 50 µM; 47,000 compounds, 6.5% hits; purified USP17, Ub-rhodamine cleavage fluorescence, 3 h
Target sequence (A8MUK1 whole entry, looked up): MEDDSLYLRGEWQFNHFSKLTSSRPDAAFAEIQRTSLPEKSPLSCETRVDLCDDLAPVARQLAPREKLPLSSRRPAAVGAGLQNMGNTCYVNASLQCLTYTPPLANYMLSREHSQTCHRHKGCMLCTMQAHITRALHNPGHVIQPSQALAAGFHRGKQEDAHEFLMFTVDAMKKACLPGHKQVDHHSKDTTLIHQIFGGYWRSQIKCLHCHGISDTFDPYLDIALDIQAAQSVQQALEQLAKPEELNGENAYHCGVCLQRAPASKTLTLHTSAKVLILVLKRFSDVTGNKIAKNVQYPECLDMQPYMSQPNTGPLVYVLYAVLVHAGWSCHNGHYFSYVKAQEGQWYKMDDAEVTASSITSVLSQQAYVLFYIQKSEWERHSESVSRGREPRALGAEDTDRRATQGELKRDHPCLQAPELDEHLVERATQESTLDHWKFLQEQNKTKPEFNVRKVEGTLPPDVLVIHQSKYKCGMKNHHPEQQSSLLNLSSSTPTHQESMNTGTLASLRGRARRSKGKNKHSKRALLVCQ
Starred values were filed as active, the others as inactive; i = inactive; . = no result given. Cut-off read from the data, not from the text of the source: active = inhibition above about 30%; inactive = the rest.

SMILES	USP28 inh	USP30 block	USP17 block
O=C(CC1CCN(C(=O)Nc2cccc(Br)c2)CC1)N1CCCCC1	7.9	18.5	-0.7
Cc1ccc(CC2CCCN(C(=O)CCc3c(C)n[nH]c3C)C2)cn1 (configuration not stated)	.	.	-7.2
CCN(CC)S(=O)(=O)c1ccc(OC(C)C)c(NS(=O)(=O)c2cccc(C(F)(F)F)c2)c1	11.5	5.0	1.9
Cc1nc(SCC(=O)NC2CCCC2)c2oc3ccccc3c2n1	12.6	38.3*	24.6
COc1ccccc1NC(=O)NCc1nc(-c2ccc(C(F)(F)F)cc2)no1	9.4	45.6*	24.3
CC(C)c1nc(CN2CCCC2Cn2cccn2)no1 (configuration not stated)	-0.1	-26.6	-12.8
COC(=O)c1sc2ccc(NC(=O)c3ccc(OC)c(OC)c3)cc2c1OC	-5.0	-9.8	2.4
CCOc1ccc(S(=O)(=O)Nc2ccc3c(c2)CC(=O)N3CC)cc1	4.6	0.2	0.1
Cc1nn2c(CNC(=O)Cc3cccc(F)c3)c(C)nc2s1	1.9	-1.2	-4.0
CCCCN1CC(C(=O)Nc2ccc(C(=O)Nc3cccc(Cl)c3)cc2)CC1=O (configuration not stated)	5.6	1.8	10.6
Cc1cccc(NC(=O)Nc2cccc(-c3nnc(-c4ccccc4)o3)c2)c1	14.8	25.0	15.7
CCS(=O)(=O)N1CCC2(CN(Cc3ccc(-c4ccccc4)cc3)C2)C1	1.0	22.8	1.1
CCOc1ccc(NC(=O)Cn2c(=O)n(CC(=O)NCc3ccc(C)cc3)c(=O)c3sccc32)cc1	14.8	69.8*	.
O=C(N[C@H]1[C@H](O)[C@H](O)C[C@@H]1C1CCCCC1)C1CC1	15.8	48.8*	21.1
O=c1c2nnn(-c3ccccc3)c2ncn1Cc1cccc(F)c1	-20.2	-44.8	0.2
O=C(NC1CCCCCC1)c1cn(Cc2ccccc2)nc1-c1cccnc1	-2.4	13.5	2.2
CC1CCc2cc(F)ccc2N1S(=O)(=O)c1cc(Br)cnc1N (configuration not stated)	33.5*	18.0	17.4
Nc1cc2ccccc2nc1C1CCN(C(=O)C2CCOC2)CC1 (configuration not stated)	-22.8	-68.4	-17.9
O=C(Nc1ccc2c(c1)OCCO2)N1CCCC1c1cccs1 (configuration not stated)	1.3	7.5	-0.3
CCN1C[C@@H]2C[C@]2(c2ccccc2OC)C(=O)c2ncccc21	0.9	-53.7	65.0*
COc1ccc(COC(=O)C2=CN(C)S(=O)(=O)N=C2C)cc1F	-228.9	i	-134.2
COc1ccccc1CNC(=O)CC1c2ncccc2C(=O)N1c1ccccc1 (configuration not stated)	-9.2	-16.0	-14.2
O=C1CO[C@H](c2ccc(NC(=O)c3cc(F)cc(F)c3)cc2)[C@@H](CO)N1	1.6	19.3	23.6
O=C(COc1cccc(N2CCCC2=O)c1)Nc1ccc2c(c1)OCCO2	36.4*	-14.0	-3.1
Nc1nc(OCc2ccccc2)c2[nH]c(/C=C/c3cccs3)nc2n1	67.5*	84.2*	17.4
SMILES	USP28 inh	USP30 block	USP17 block
O=C(/C=C/c1ccc(Cl)cc1)N1CCc2ccccc2C1	0.0	4.7	.
O=C(NC1CC1)c1cn(-c2ccc(Cl)cc2)nn1	-15.5	-14.5	.
CNC(=O)C1CN(C(=O)Cc2ccc(F)cc2)CC12CCCC2 (configuration not stated)	-1.6	2.1	2.4
O=C(COc1ccc(-n2cnnn2)cc1)Nc1ccc(F)c(Cl)c1	17.5	28.0	42.1*
Cc1ccc(C(=O)N2CCN(C(=O)c3cc4ccccc4[nH]3)CC2)cc1	15.3	26.2	37.3*
CCn1cnc2c(-c3ccccc3)cn(CC(=O)NCc3ccc4c(c3)OCO4)c2c1=O	8.7	19.7	50.6*
COc1cccc(NC(=O)N2CCN(Cc3nnnn3-c3ccc(F)c(F)c3)CC2)c1	-8.2	-18.6	-30.1
Cc1oc(-c2ccc(Cl)cc2)nc1CN1CCC(C(=O)NCCN2CCCC2)CC1	-42.4	-75.5	-30.9
COc1ccc(NC(=O)c2ccc(-n3nnnc3SC)cc2)cc1Cl	14.2	5.9	-3.6
O=C(Nc1cccc(Br)c1)c1cccc(N2CCCCS2(=O)=O)c1	-0.6	-15.8	-9.4
Cc1cc(C)n2cc(-c3sccc3Cl)c(C#N)c2n1	1.7	-75.3	32.9*
CCc1ccccc1OCCOCCN1CCN(C)CC1	-2.2	-17.3	-33.8
O=C(c1cn(-c2cc(-c3nc(C4CC4)no3)ccn2)cn1)N1CCOCC1	2.5	20.1	4.8
Cc1cc(C)cc(C(=O)NCCSc2ncc(-c3ccc(F)cc3)[nH]2)c1	5.5	-8.2	-4.6
COc1ccc(NC(=O)CSc2cn(CC(=O)N3CCCCCC3)c3ccccc23)cc1OC	-8.1	6.7	-10.3

High-throughput results as filed in PubChem BioAssay.
